# According to PubChem BioAssay:
# Calls of active or inactive are those of the source.
# Assays:
# Albumin (Bos taurus) = Albumin (Bos taurus) (UniProt P02769); assay: compounds binding labelled BSA control protein – biochemical, small-molecule microarray, Alexa647 label, 635/667 nm fluorescence, artefact control for SMM control protein annotation, profiling panel (AID 1118); conditions: BSA-A647 binding, fluorescence 635 nm, higher = more signal;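 note: score merges 667 nm emission intensity and signal-to-noise per printed compound spot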
# Albumin (Bos taurus), sequence (P02769 whole entry, looked up): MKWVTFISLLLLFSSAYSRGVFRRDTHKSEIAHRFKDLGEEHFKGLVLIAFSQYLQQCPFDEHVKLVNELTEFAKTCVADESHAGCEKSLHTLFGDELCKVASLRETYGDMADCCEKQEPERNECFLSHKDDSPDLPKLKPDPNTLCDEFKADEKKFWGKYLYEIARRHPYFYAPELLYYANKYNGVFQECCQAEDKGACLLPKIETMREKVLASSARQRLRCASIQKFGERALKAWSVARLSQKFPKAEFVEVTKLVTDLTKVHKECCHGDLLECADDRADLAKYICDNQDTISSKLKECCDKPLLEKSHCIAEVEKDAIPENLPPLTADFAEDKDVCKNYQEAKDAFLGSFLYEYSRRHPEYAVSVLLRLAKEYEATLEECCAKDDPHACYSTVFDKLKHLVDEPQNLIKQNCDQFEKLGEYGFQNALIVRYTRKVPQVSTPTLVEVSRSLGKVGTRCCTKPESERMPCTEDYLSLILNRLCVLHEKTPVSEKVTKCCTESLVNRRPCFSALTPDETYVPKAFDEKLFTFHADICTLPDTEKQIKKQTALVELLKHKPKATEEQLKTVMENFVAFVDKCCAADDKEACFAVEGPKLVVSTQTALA
# [1] = probe aXIP binding to arrayed compounds – biochemical, NeuroSMM set, 635/667 nm fluorescence, primary screen (AID 1119); conditions: small-molecule microarray, higher = more signal, called active from +8 up or from −8 down;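 note: probe is the protein aXip251-270 applied at 1 µg/mL to compound-printed slides; binding of probe to printed compounds measured as 667 nm fluorescence plus signal to noise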
# [2] = probe aNOTCH3 binding on compound microarray – biochemical, small-molecule microarray, 635/667 nm fluorescence, primary screen (AID 1120); conditions: higher = more signal;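 note: probe is a biotin-tagged antibody raised against NOTCH3 rather than NOTCH3 protein; score merges spot fluorescence near 667 nm with spot signal to noise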
# [3] = probe aNOTCH2 binding on compound microarray – biochemical, small-molecule microarray, 635/667 nm fluorescence, primary screen (AID 1121); conditions: higher = more signal;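 note: score merges feature fluorescence read at 667 nm with its signal to noise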
# [4] = molecular target: Carbonic anhydrase 2 (Homo sapiens) (UniProt P00918); assay: compounds binding carbonic anhydrase 2 – biochemical, small-molecule microarray, Alexa647-labelled CAII, profiling panel (AID 1122); conditions: CAII-A647 binding fluorescence, higher = more signal
# [5] = COS7 lysate on small-molecule microarray, probe aHis, 635 nm (AID 1123); conditions: COS7 cell lysate, fluorescence, higher = more signal;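 note: z-score combines 667nm fluorescence intensity with signal-to-noise per printed compound spot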
# [6] = probe aLAP1 signal on lysate-treated microarray – cell lysate, small-molecule microarray, COS7 lysate, primary screen (AID 1124); conditions: probe aLAP1, fluorescence, higher = more signal;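 note: lysate comes from COS7 cells expressing LAP1 and is applied at 0.3 µg/mL; score merges spot fluorescence near 667 nm with signal-to-noise over triplicate slides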
# Sam68 (KHDRBS1) = assay: compounds binding KHDRBS1 protein – biochemical, small-molecule microarray, 635 nm fluorescence, primary screen (AID 1125); conditions: higher = more signal;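 note: score merges 667 nm channel intensity with signal to noise over triplicate slides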
# [7] = test system: Chordin-like protein 2 (CHRDL2); assay: compounds binding chordin-like 2 – biochemical, small-molecule microarray, 635 nm fluorescence, primary screen (AID 1126); conditions: fluorescence 635 nm, higher = more signal;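 note: printed compound slides probed with Chrdl2 protein at 4 µg/mL for 1 h at 4 C; score merges 667 nm emission intensity with signal to noise over three replicate slides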
# [8] = molecular target: Concanavalin-A (Canavalia ensiformis) (UniProt P02866); assay: compounds binding concanavalin A lectin – biochemical, small-molecule microarray, Alexa647 label, 635 nm, artefact control for SMM control protein annotation, primary screen (AID 1127); conditions: ConA-A647 binding fluorescence, higher = more signal;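 note: z combines 667 nm emission intensity with signal-to-noise across three replicate slides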
# Concanavalin-A (Canavalia ensiformis), sequence (P02866 whole entry, looked up): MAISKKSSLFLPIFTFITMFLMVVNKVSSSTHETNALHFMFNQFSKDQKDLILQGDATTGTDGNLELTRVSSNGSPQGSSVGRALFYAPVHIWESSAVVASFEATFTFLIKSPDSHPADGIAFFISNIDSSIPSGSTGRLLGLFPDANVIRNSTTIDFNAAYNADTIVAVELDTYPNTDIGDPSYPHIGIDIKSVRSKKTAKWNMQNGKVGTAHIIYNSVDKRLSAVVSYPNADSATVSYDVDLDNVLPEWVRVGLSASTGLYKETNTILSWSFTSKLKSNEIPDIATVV
# [9] = compounds binding Alexa647 anti-His antibody – biochemical, small-molecule microarray, 635 nm fluorescence, artefact control for SMM control protein annotation, primary screen (AID 1128); conditions: higher = more signal;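 note: score merges feature fluorescence with signal-to-noise for each printed compound spot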
# [10] = test system: Human papillomavirus type 1a E7 protein (residues 1-88); assay: HPV1a E7 small-molecule binders, primary screen, biochemical, small-molecule microarray, residues 1-88, 635 nm (AID 1129); conditions: small-molecule microarray binding, fluorescence 635 nm; higher = more signal
# [11] = molecular target: Focal adhesion kinase 1 (Homo sapiens) (UniProt Q05397); assay: PTK2 protein binding on printed compound slides – biochemical, small-molecule microarray, 635/667 nm fluorescence, BSA, DTT, primary screen (AID 1130); conditions: 635 nm fluorescence, higher = more signal;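 note: composite of spot emission at 667 nm and signal to noise over triplicate slides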
# Focal adhesion kinase 1 (Homo sapiens), sequence (Q05397 whole entry, looked up): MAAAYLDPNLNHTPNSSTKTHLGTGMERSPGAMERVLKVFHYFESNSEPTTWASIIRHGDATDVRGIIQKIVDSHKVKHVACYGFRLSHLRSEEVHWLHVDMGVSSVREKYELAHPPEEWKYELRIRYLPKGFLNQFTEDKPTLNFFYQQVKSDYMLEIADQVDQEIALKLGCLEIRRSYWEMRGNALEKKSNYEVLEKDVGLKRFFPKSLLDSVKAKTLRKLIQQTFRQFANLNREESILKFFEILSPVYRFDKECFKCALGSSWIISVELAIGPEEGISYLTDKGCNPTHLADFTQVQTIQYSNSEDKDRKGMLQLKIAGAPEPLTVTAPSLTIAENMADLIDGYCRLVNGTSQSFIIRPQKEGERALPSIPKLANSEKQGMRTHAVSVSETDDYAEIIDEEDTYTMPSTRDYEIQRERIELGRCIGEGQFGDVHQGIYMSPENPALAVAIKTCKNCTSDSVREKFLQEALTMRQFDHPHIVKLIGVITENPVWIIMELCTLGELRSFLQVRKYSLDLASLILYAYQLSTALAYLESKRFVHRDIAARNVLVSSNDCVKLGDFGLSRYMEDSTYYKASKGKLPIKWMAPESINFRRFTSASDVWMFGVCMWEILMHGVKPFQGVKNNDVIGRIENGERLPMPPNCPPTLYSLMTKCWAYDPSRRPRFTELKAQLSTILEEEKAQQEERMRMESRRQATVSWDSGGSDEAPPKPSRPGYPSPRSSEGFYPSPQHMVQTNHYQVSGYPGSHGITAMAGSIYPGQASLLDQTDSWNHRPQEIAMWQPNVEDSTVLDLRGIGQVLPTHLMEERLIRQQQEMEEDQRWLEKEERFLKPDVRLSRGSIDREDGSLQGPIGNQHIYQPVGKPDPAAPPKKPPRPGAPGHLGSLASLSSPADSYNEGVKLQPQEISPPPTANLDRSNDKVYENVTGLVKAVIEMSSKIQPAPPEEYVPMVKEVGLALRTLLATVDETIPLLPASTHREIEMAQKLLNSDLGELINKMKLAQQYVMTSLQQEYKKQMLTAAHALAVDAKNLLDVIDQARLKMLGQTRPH
# [12] = test system: Fibrinogen (Alexa647-labelled); assay: Alexa647-fibrinogen binding to printed small molecules – biochemical, small-molecule microarray, 635/667 nm fluorescence, artefact control for SMM control-protein annotation, profiling panel (AID 1131); conditions: fibrinogen-A647 binding fluorescence, higher = more signal;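 note: z-score merges 667 nm fluorescence with per-spot signal-to-noise over triplicate slides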
# [13] = molecular target: Follistatin (Homo sapiens) (UniProt P19883); assay: FST protein binding to printed compounds – biochemical, small-molecule microarray, 635/667 nm fluorescence, primary screen (AID 1132); conditions: 635 nm fluorescence, higher = more signal
# Follistatin (Homo sapiens), sequence (P19883 whole entry, looked up): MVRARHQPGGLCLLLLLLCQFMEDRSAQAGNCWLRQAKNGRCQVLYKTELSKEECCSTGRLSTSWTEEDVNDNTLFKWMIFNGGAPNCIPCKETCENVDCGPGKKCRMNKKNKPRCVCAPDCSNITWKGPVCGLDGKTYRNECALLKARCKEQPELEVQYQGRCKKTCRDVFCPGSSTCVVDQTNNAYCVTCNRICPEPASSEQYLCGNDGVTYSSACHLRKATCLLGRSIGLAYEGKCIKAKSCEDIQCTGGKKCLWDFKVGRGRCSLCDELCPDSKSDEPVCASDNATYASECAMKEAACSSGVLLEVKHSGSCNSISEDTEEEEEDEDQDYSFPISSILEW
# [14] = molecular target: Fibroblast growth factor 2 (Homo sapiens) (UniProt P09038); assay: basic fibroblast growth factor binding to printed compounds – biochemical, small-molecule microarray, 635/667 nm fluorescence, primary screen (AID 1133); conditions: FGF2, fluorescence 635/667, higher = more signal
# Fibroblast growth factor 2 (Homo sapiens), sequence (P09038 whole entry, looked up): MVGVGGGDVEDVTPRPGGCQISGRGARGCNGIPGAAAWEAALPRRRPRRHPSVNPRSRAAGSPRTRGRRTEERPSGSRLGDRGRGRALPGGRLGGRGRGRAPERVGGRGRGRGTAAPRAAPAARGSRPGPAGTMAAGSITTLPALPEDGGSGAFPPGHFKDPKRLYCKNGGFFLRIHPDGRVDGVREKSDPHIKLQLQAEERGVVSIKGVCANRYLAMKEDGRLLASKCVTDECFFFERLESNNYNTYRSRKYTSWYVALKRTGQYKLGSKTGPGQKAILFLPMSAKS
# [15] = JC-1 mitochondrial potential readout, lung cancer cells – cell-based, A549, JC-1 fluorescence, basal, 24 h, 100 nL, profiling panel (AID 1138); conditions: higher = more signal;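 note: A549 lung adenocarcinoma cells under basal conditions with no added stimulus; test concentration not given here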
# Lefty1 = Lefty1 protein binding to printed compounds – biochemical, small-molecule microarray, 635/667 nm fluorescence, primary screen (AID 1139); conditions: fluorescence 635/667, higher = more signal
# [16] = test system: wheat germ agglutinin (Triticum aestivum), Alexa647-labelled; assay: Alexa647-WGA lectin binding to printed small molecules – biochemical, small-molecule microarray, 635/667 nm fluorescence, artefact control for SMM control-protein annotation, profiling panel (AID 1140); conditions: WGA-A647 binding, 635 nm fluorescence, higher = more signal;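 note: score merges 667 nm feature emission with signal to noise over triplicate slides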
# [17] = molecular target: Luciferin 4-monooxygenase (Photinus pyralis) (UniProt P08659); assay: inhibition of purified Photinus pyralis luciferase – biochemical, luminescence, purified enzyme, 2006 set, primary screen (AID 1141); conditions: purified firefly luciferase, SteadyGlo luminescence, 30 min; higher = more signal, called active from +8 up or from −8 down;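 note: cell-free assay with purified firefly luciferase at 100 ng per well in PBS; test concentration not given here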
# Luciferin 4-monooxygenase (Photinus pyralis), sequence (P08659 whole entry, looked up): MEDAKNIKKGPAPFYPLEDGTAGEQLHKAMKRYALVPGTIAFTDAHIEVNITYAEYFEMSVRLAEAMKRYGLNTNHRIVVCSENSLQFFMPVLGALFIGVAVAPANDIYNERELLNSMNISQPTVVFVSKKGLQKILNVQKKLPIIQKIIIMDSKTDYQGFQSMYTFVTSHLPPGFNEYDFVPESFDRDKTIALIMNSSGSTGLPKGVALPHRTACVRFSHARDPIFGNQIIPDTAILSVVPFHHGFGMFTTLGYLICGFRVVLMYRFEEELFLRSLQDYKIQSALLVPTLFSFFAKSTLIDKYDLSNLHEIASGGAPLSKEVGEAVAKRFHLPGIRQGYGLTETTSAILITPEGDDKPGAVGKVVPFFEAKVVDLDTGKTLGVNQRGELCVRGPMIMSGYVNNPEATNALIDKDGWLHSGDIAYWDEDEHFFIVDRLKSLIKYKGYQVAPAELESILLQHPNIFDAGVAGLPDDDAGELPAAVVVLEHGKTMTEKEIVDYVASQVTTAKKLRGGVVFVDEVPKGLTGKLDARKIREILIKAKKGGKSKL
Compound,composite z-score (Albumin (Bos taurus)),composite Z-score [1],composite z-score [2],composite z-score [3],composite z-score [4],composite z-score [5],composite z-score [6],composite z-score (Sam68 (KHDRBS1)),composite z-score [7],composite z-score [8],composite z-score [9],composite z-score [10],composite z-score [11],composite z-score [12],composite z-score [13],composite z-score [14],z-score [15],composite z-score (Lefty1),composite z-score [16],z-score [17]
O=C1O[C@H](c2ccccc2)[C@H](c2ccccc2)N2[C@H]1[C@@H](C(=O)O)[C@]1(C(=O)Nc3ccc(C#CCCO)cc31)[C@H]2c1ccccc1OCCO,0.713,-0.308 (inactive),-0.19,-0.124,0.729,0.676,0.681,0.794,-0.579,0.991,0.84,0.0764,0.0281,0.289,0.622,-0.0212,-0.689,0.404,0.842,-0.747 (inactive)
CC(C)c1ccc(NN2C(C(O)c3ccc(C#N)cc3)C=CC3C(=O)N(c4ccccc4)C(=O)C32)cc1 (stereo not given),1.04,0.238 (inactive),0.33,-0.0296,0.358,2.84,0.982,1.3,0.0494,0.926,0.433,1.21,1.97,1.04,1.01,-0.14,-0.131,-0.278,0.949,-0.973 (inactive)
CCCC=C(CCC)[C@@H](NC(=O)C(C)(C)C)c1ccc(C(=O)OC)cc1,0.991,0.29 (inactive),0.25,0.0199,0.441,2.76,0.103,0.622,-0.91,0.869,0.933,1.01,0.451,0.972,0.156,-0.764,2.85,-0.947,0.995,1.91 (inactive)
C=C[C@@H](CO)N(Cc1ccc(OC)cc1)S(=O)(=O)c1ccc(Br)cc1,0.131,-0.0461 (inactive),-0.147,-0.0078,0.352,0.31,-0.345,0.388,0.231,0.241,1.53,0.687,0.188,-0.0952,0.351,0.965,0.739,-0.327,0.316,0.356 (inactive)
CCCCCCCCCCC(O)C1C=CC2C(=O)N(c3ccccc3)C(=O)C2N1Nc1ccc(C#N)cc1 (stereo not given),0.957,0.338 (inactive),0.286,0.0169,0.562,1.53,0.906,1.34,-0.842,1.12,-0.0221,1.18,0.464,0.989,0.652,0.429,3.49,0.0328,1.13,0.675 (inactive)
C=CCNC(=O)[C@@H]1[C@H]2C(=O)O[C@H](c3ccccc3)[C@H](c3ccccc3)N2[C@H](c2ccccc2OCCO)[C@@]12C(=O)Nc1ccc(C#CCC(C(=O)OC)C(=O)OC)cc12,-0.0735,0.822 (inactive),0.514,0.283,0.648,1.66,1.62,1.27,-0.14,0.727,1.03,1.2,0.978,0.0251,0.67,0.335,-1.44,-0.0767,0.551,-0.238 (inactive)
O=C1C2C=CC(C(O)c3cccc(O)c3)N(Nc3ccc([N+](=O)[O-])cc3)C2C(=O)N1c1ccccc1 (stereo not given),0.477,-0.335 (inactive),0.0116,-0.0703,0.788,0.762,0.153,0.821,-0.264,0.41,1.18,0.785,0.264,0.578,0.418,0.526,-1.15,0.292,0.0289,0.931 (inactive)
CN(C)C(=O)[C@@]1(Cc2ccccc2)N=C(c2ccc(OCCCO)cc2)O[C@H]1c1ccccc1,0.637,0.684 (inactive),0.738,0.314,0.617,2.69,0.973,0.983,-0.682,0.931,2.33,1.24,0.179,0.971,0.232,0.393,0.568,-0.557,1.21,-0.794 (inactive)
COc1ccc([Si](C)(C)[C@@H]2[C@@H](CCO)O[C@]3(C(=O)N(Cc4ccccc4)c4ccc(NC(=O)[C@H](C)O)cc43)[C@H]2C)cc1,0.0962,-0.0289 (inactive),0.147,-0.106,0.377,1.2,0.515,1.29,0.448,1.14,0.888,1.21,1.04,0.851,1.2,0.462,-0.955,1.29,0.417,0.265 (inactive)
CC(C)N1CC=CC23O[C@@H]4C=CCCOC(=O)C4[C@H]2C(=O)N(CCCO)[C@@H]3C1=O (stereo not given in full),-0.682,-0.472 (inactive),-0.112,-0.0995,0.734,-0.192,0.303,0.334,-0.347,-0.0639,0.939,-0.0707,0.248,-1.09,-0.0801,-0.565,-1.31,-0.0004,-0.467,0.0763 (inactive)
COc1cc2c(cc1O)C(c1ccc(CN3CCCC3)cc1)N(Cc1cc3c(cc1Br)OCO3)CC2 (stereo not given),0.905,0.0698 (inactive),-0.0089,-0.102,0.891,0.796,0.119,-0.521,-0.0867,0.655,-0.381,-0.367,0.171,0.516,0.0395,-0.73,1.11,-0.268,0.688,-1.37 (inactive)
